Laboratory results from PubChem BioAssay AID1259415 (National Center for Advancing Translational Sciences (NCATS), 2018).
In all, about 410,000 compounds went through this assay and about 18,000 (4.4%) were called active. Inconclusive results (about 7%) are left out. Only a selection was taken, and actives are over-represented in it overall. Values without a mark were called inactive. Cut-off read from the data, not from the text of the source: active = activity change below about -60%; inconclusive = no clear call, values can overlap the other calls; inactive = above about -39%.

Test: qHTS Assay for inhibitors of the human cytomegalovirus (HCMV)
Conditions: HFF cells, HCMV-luciferase reporter, 72 h; at 57.5 µM; active compounds read low
Procedure, shortened: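 Compounds were evaluated in HFFs infected with an HCMV luciferase reporter virus (MOI 1 PFU/cell). Luciferase in lysates collected 72 h post infection served as the replication measure.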
% is set by controls: 0 for no effect and ±100 for the full control effect.

| SMILES | activity change, negative = inhibition |
| --- | --- |
| CCCCNC(=O)c1cc(-c2ccc(Cl)c(Cl)c2)on1 | 27.6% |
| COc1ccc(S(=O)(=O)N2CCCCC2c2cc(C(=O)NCc3ccc(F)cc3)no2)cc1 (stereo not given) | -15% |
| CCOc1ccc(Nc2c(S(=O)(=O)c3ccccc3)cnc3ccccc23)cc1 | -70% (active) |
| COc1cc(Cl)ccc1Nc1ncc(C(=O)N2CCN(c3ccccc3OC)CC2)c2ccccc12 | 9.53% |
| COc1ccccc1N1CCN(CCCNC(=O)c2cnn(-c3ccccc3Cl)c2C2CCN(C(=O)OC(C)(C)C)CC2)CC1 | -12.2% |
| O=C(CCSCc1cccc(F)c1)NCc1ccccc1 | -2.8% |
| CC(=O)Nc1ccc(S(=O)(=O)Nc2cc(C)cn(Cc3ccc(C)cc3)c2=O)cc1 | -7.02% |
| Cn1c(=O)oc2cc(S(=O)(=O)NCCC(=O)NCc3ccccc3Cl)ccc21 | -30.3% |
| CC(C)C(=O)Nc1nnc(SCC(=O)N2C(C)CCCC2C)s1 (stereo not given) | -28.8% |
| O=C(O)CSc1nccn1-c1cccc(Cl)c1 | -24.9% |
| Cc1nc2ccccc2cc1OCc1ccc(F)cc1 | -82.9% (active) |
| NS(=O)(=O)c1ccc(CCNC(=O)CN2C(=O)c3ccccc3S2(=O)=O)cc1 | -13% |
| Cc1ccc(N2CC(NC(=O)Cc3cccs3)CC2=O)cc1 (stereo not given) | 76% |
| C#CCOc1ccc(C2CC(=O)Nc3c2c(C)nn3-c2nc(C)cc(C)n2)cc1 (stereo not given) | -10.8% |
| Cc1cccc(C(=O)NCCc2nc3ccccc3n2Cc2ccccc2Cl)c1 | 3.18% |
| Cc1cc(C)cc(OC(C)C(=O)Nc2nc3c(s2)CCCC3)c1 (stereo not given) | -26.6% |
| Cc1c(CCNC(=O)c2ccc(C(F)(F)F)cc2)sc2nc(-c3ccc(F)cc3)nn12 | 33.8% |
| COC(=O)CC(CC(=O)OC)n1cccc1 | 19.2% |
| CCOc1ccc(NC(=O)CN(Cc2ccccc2)S(=O)(=O)c2ccc(Cl)cc2)cc1 | 2.3% |
| CCc1ccccc1N(C)C(=O)C1CCCN(c2ncnc3onc(-c4ccc(F)cc4)c23)C1 (stereo not given) | 6.75% |
| CCOC(=O)c1c(CC(C)C)csc1/N=C/C1=C(O)CCCC1=O | -98.2% (active) |
| O=c1c2ccccc2nc2n1C(CSCc1ccccc1)CS2 (stereo not given) | -74.9% (active) |

| SMILES | activity change, negative = inhibition |
| --- | --- |
| COc1ccc(Cn2c(=O)oc3ccccc32)cc1 | 6.27% |
| COC(=O)c1ccc(CSc2nnc(N)s2)o1 | -25.6% |
| Cc1cc(Cl)ccc1OCC(=O)N(Cc1ccc(N(C)C)cc1)C1CCS(=O)(=O)C1 (stereo not given) | 15.4% |
| Cc1cc2c(cc1S(=O)(=O)CCC(=O)Nc1ccc(OC(F)(F)F)cc1)OCC(=O)N2 | 5.03% |
| CCc1cc2c(cc3c(=O)n(CC(=O)N4CCN(c5cc(Cl)ccc5C)CC4)ncn32)s1 | 85.8% |
| CCCC(=O)Nc1cc2nn(-c3ccccc3)nc2cc1C | 123% |
| O=C(Nc1ccc2nc(SCC(=O)N3CCCc4ccccc43)sc2c1)c1ccc(F)cc1 | -5.14% |
| C=CCN(CC=C)S(=O)(=O)c1ccc(C(=O)Nc2sc3c(c2C(N)=O)CCCCC3)cc1 | -93.4% (active) |
| Cc1ccc(C)c(NC(=O)c2ccc(OC(=O)c3ccco3)cc2)c1 | 71.3% |
| CCC(C)N(C(=O)COC(=O)C1C(C(=O)OC)=C(C)NC(C)=C1C(=O)OC)C1CCS(=O)(=O)C1 (stereo not given) | -15.8% |
| O=C(C1CCC1)N1C[C@H]2[C@@H](c3ccccc31)[C@@H](CO)N2C(=O)c1ccccc1F | 27.8% |
| COc1ccc(C)cc1NC(=O)c1[nH]c(C)c(C(C)=O)c1C | 106% |
| CCOC(=O)N1CCc2c(sc3c2C(=O)NC(c2ccccc2F)N3)C1 (stereo not given) | -3.15% |
| COc1ccc(-c2nc(Cn3c(=O)cc(C)c4c(C)nn(-c5ccccc5)c43)c(C)o2)c(OC)c1 | -2.37% |
| O=C(CSc1nnnn1C1CCCC1)Nc1ccc2c(c1)OCCO2 | 15.2% |
| CC[C@H](C)C(=O)N[C@H]1CCCN1C(=O)/C=C/c1ccccc1 | -28.4% |
| N#Cc1ccc(C(=O)Nc2nc(-c3cccs3)c(C(=O)C(F)(F)F)s2)cc1 | -96.5% (active) |
| Cc1cc(Nc2ccc(Br)cc2F)n2ncnc2n1 | 3.15% |
| O=C(Nc1ccc2ccccc2c1)/C(=C/c1cccc(Br)c1)NC(=O)c1ccco1 | -64.4% (active) |
| NC(=O)c1ccc(Nc2ccc3c(c2)CCC3)c([N+](=O)[O-])c1 | -8.76% |
| CCOC(=O)CN(C(=O)COc1nc(C)cc(C)c1C#N)c1ccc(Cl)cc1 | -1.87% |
| Cc1ccc(CNS(=O)(=O)c2ccc(C(=O)N(C)C)s2)cc1 | 1.6% |

| SMILES | activity change, negative = inhibition |
| --- | --- |
| O=C(O)c1ccc(Cn2c(SCc3ccc(F)cc3)nc3ccncc32)cc1 | 0.974% |
| COCCn1cnnc1SCC(=O)Nc1cccc(S(=O)(=O)N2CCCCC2)c1 | -23.6% |
| COc1cc2[nH]c(=O)n(Cc3ccc(C(=O)NCc4ccc(C)cc4)cc3)c(=O)c2cc1OC | -0.48% |
| COc1cc(OC)c(C(=O)NNC(=O)c2ccccc2-n2cccc2)cc1OC | -25.6% |
| CCC1(CC)NC(=O)N(CC(=O)OCC(=O)c2cc(C)c(C)cc2C)C1=O | -15.3% |
| O=C(Nc1ccc(S(=O)(=O)N2CCOCC2)cc1)C1CCN(S(=O)(=O)c2ccc(Cl)cc2)CC1 | -78.5% (active) |
| O=C(NCCc1ccc(Cl)cc1)c1ccc2nc(CCc3ccccc3)oc2c1 | 44.3% |
| CCc1ccc(NC(=O)C2CCCN2S(=O)(=O)c2ccc3nc(-c4ccccc4)[nH]c3c2)cc1 (stereo not given) | -18.7% |
| Clc1ccc2c(c1)C1=C(C(c3ccncc3)O2)C(c2ccc(Br)cc2)n2ncnc2N1 (stereo not given) | -78.3% (active) |
| CCN1CCc2nc(NC(=O)c3cc(F)c(F)cc3Cl)sc2C1 | -0.35% |
| COc1ccc(S(=O)(=O)N2CCCCC2)cc1NC(=O)COc1ccccc1 | -25.1% |
| COc1ccc(OCCCn2c(C3CC(=O)N(c4ccc(F)cc4)C3)nc3ccccc32)cc1 (stereo not given) | -13% |
| O=C1CCCCC1C(=O)c1ccccc1 (stereo not given) | 7.64% |
| CCOC(=O)c1cccc(NC(=O)c2cc(CN3CCCC3)on2)c1 | 88.3% |
| CCc1ccccc1NC(=O)N1CCN(C(=O)c2nsc3ccccc23)CC1 | 0% (active) |
| O=C(C1CC1)N1CCc2cc(Br)cc(S(=O)(=O)N3CCN(c4ccccc4F)CC3)c21 | 6.64% |
| CC(=N\NC(=O)c1cc(Br)ccc1O)/C(=N/O)C(=O)Nc1ccccc1 | 0% |
| CCN(CCCNC(=O)Cn1ncc2c([nH]c3ccccc32)c1=O)c1cccc(C)c1 | 19.5% |
| COc1ccc(CCNC(=O)c2cc3cccc4c3n2CC(C)S4)c(OC)c1OC (stereo not given) | 0% |
| O=C(Nc1ccc(-c2nc3cc(NC(=O)c4ccccc4Cl)ccc3o2)cc1)c1ccccc1Cl | -35.6% |
| COc1ccc(CCNC(=O)Cn2c(=O)cc(C(F)(F)F)c3c(C)nn(C)c32)c(OC)c1 | 21.9% |
| Cc1c(C)n(Cc2ccc(Cl)cc2)c2ccc(C(=O)NCCc3ccc(S(N)(=O)=O)cc3)cc12 | 0% |

| SMILES | activity change, negative = inhibition |
| --- | --- |
| COc1ccc(CNc2nc(-c3ccc(Cl)cc3)nn2S(=O)(=O)c2ccc(C)cc2)cc1 | 9.27% |
| COc1ccc(C(=O)/C=C/c2ccc(-c3ccccc3)cc2)cc1CSCC(=O)O | -1.55% |
| COc1ccc(N2CCN(S(=O)(=O)CCNC(=O)C(c3ccccc3)c3ccccc3)CC2)cc1 | 1.25% |
| COc1cccc(CNC(=O)C(NS(=O)(=O)c2ccc3nc(C)sc3c2)C(C)C)c1 (stereo not given) | -9.19% |
| C[C@@H]1CC2=C(C(=O)OC(C)(C)O2)[C@@H](C2CC2)O1 | 7.2% |
| Cc1ccc2cccc(NC(=O)C(C)Oc3ccc(C)c(C)c3)c2n1 (stereo not given) | -3.68% |
| COc1ccc(OC)c(CNC(=O)CN2C(=O)CCn3nc(-c4cn(C)c5ccccc45)cc32)c1 | 3.11% |
| O=C(NC(=O)N1CCSCC1)c1c(Cl)cccc1Cl | 7.68% |
| CCCCCC1CCC(c2nnc(SCC(C)=O)o2)CC1 (stereo not given) | -99.8% (active) |
| CCOC(=O)C1CCCN(C(=O)Cn2ncc3c(C)n(Cc4ccc(F)cc4)c(C)c3c2=O)C1 (stereo not given) | -24.7% |
| O=C(Nc1ccc(Cl)cc1)c1cccc(OC(=S)N2CCOCC2)c1 | -103% (active) |
| N#CCc1ccc(NC(=O)c2ccccc2C(=O)Nc2ccc(CC#N)cc2)cc1 | -72.2% (active) |
| COc1cccc(N2CCN(S(=O)(=O)c3cc(Br)cc4c3N(C(=O)C3CC3)CC4)CC2)c1 | 7.82% |
| CN(CC(=O)O)S(=O)(=O)c1ccc2oc3ccccc3c2c1 | -8.55% |
| CCC1OC(c2ccc([N+](=O)[O-])cc2)=Nc2ccccc21 (stereo not given) | 13.9% |
| Cc1cccn2c(=O)c3cc(C(=O)NC(C)c4ccccc4)c(=N)n(CCCO)c3nc12 (stereo not given) | -15.1% |
| Clc1ccc(Cn2ncc3c(NCc4cccnc4)ncnc32)cc1 | -72.2% (active) |
| Cc1ccc2c(c1)c1ncnc(N3CCc4ccccc4C3)c1n2C | 110% |
| CCOc1ccc(NC(=O)c2cc(C)nc3ccccc23)cc1 | -60.4% (active) |
